# PubChem BioAssay (NCATS)
# Results filed as inconclusive are left out. A call without a number means that no potency is given here. A number with no mark means an inactive call. Active and inactive are the calls of the source. Calls come from the whole dose curve; as a rule, active = well fitted curve in the direction sought with a large enough effect; inconclusive = small, poorly fitted or top-dose-only effect, or another doubt; inactive = no such curve, though single readings can be large; an effect the other way counts as inactive or inconclusive.
# Key:
# MCC-26 = assay: qHTS assay to identify novel small-molecules to repurpose for Merkel cell carcinoma treatment (AID 1296009); conditions: MCC and control cell lines, CellTiter-Glo viability, 72 h; series mostly up to 46 µM; note: nearly all actives have a fitted effect of over 60% in size; note: potency is the fitted concentration of half-maximal effect
# How it was run: (§1)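 Cell viability measured by CellTiter-Glo following 72 hr compound treatment at 37 degree celsius, with NPC and MIPE libraries tested in 8- and 11-point concentration series.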
# MKL-2 = assay: as above; conditions: MCC and control cell lines, CellTiter-Glo viability, 72 h; series mostly up to 46 µM
# How it was run: as §1
# WaGa = assay: as above; conditions: MCC and control cell lines, CellTiter-Glo viability, 72 h; series mostly up to 46 µM
# How it was run: as §1
# CAOV3 = assay: Primary qHTS to identify gynecologic anti-cancer compounds using libraries of approved drugs and bioactive compounds (AID 1345084); conditions: Gynecologic cancer cell panel viability, ATPlite luminescence, 48 h; series mostly up to 57.5 µM; note: nearly all actives have a fitted effect of over 55% in size
# How it was run: (§2)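 Measured: luminescence after ATPlite addition (15 min, RT). Exposure: 48 h, 37 C, 5% CO2.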
# CASKI = assay: as above; conditions: Gynecologic cancer cell panel viability, ATPlite luminescence, 48 h; series mostly up to 57.5 µM
# How it was run: as §2
# Es-2 = assay: as above; conditions: Gynecologic cancer cell panel viability, ATPlite luminescence, 48 h; series mostly up to 57.5 µM
# How it was run: as §2
# HeLa = assay: as above; conditions: Gynecologic cancer cell panel viability, ATPlite luminescence, 48 h; series mostly up to 57.5 µM
# How it was run: as §2
# JEG-3 = assay: as above; conditions: Gynecologic cancer cell panel viability, ATPlite luminescence, 48 h; series mostly up to 57.5 µM
# How it was run: as §2
# OV90 = assay: as above; conditions: Gynecologic cancer cell panel viability, ATPlite luminescence, 48 h; series mostly up to 57.5 µM
# How it was run: as §2
# PA-1 = assay: as above; conditions: Gynecologic cancer cell panel viability, ATPlite luminescence, 48 h; series mostly up to 57.5 µM
# How it was run: as §2
# SKOV3 = assay: as above; conditions: Gynecologic cancer cell panel viability, ATPlite luminescence, 48 h; series mostly up to 57.5 µM
# How it was run: as §2
# Tov-21-G = assay: as above; conditions: Gynecologic cancer cell panel viability, ATPlite luminescence, 48 h; series mostly up to 57.5 µM
# How it was run: as §2
# Tov112D = assay: as above; conditions: Gynecologic cancer cell panel viability, ATPlite luminescence, 48 h; series mostly up to 57.5 µM
# How it was run: as §2
# UISO = assay: qHTS assay to identify novel small-molecules to repurpose for Merkel cell carcinoma treatment (AID 1296009); conditions: MCC and control cell lines, CellTiter-Glo viability, 72 h; series mostly up to 46 µM; note: nearly all actives have a fitted effect of over 60% in size; note: potency is the fitted concentration of half-maximal effect
# How it was run: as §1
# C33A = assay: Primary qHTS to identify gynecologic anti-cancer compounds using libraries of approved drugs and bioactive compounds (AID 1345084); conditions: Gynecologic cancer cell panel viability, ATPlite luminescence, 48 h; series mostly up to 57.5 µM; note: nearly all actives have a fitted effect of over 55% in size
# How it was run: as §2
# Hek293T = assay: as above; conditions: Gynecologic cancer cell panel viability, ATPlite luminescence, 48 h, control line for the selectivity index; series mostly up to 57.5 µM
# How it was run: as §2
# [1] = Drug repurposing screens with cells derived from glioblastoma tumor samples (AID 1345199); conditions: GBM patient neurospheres viability, ATP luminescence, 48 h; note: nearly all actives have a fitted effect of over 40% in size
# How it was run: (§3)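 Primary testing used CD133+ neurospheres from four GBM patients, seven concentrations, 48 h exposure and ATP-based viability; confirmation added three slower-growing patient lines.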
# astro = assay: as above; conditions: viability, ATP luminescence, 48 h; series mostly up to 45.9 µM
# How it was run: as §3
compound,measurement,setting,value
CC1=C(C)C(=O)C(CCCCC#CCCCC#CCO)=C(C)C1=O,Potency,MCC-26,inactive
same,Potency,MKL-2,26.6 µM (active)
same,Potency,WaGa,21.1 µM (active)
same,Potency,CAOV3,inactive
same,Potency,CASKI,inactive
same,Potency,Es-2,inactive
same,Potency,HeLa,inactive
same,Potency,JEG-3,inactive
same,Potency,OV90,inactive
same,Potency,PA-1,inactive
same,Potency,SKOV3,inactive
same,Potency,Tov-21-G,inactive
same,Potency,Tov112D,inactive
CCN(CC)CCNC(=O)c1ccc(NC(C)=O)cc1,Potency,MCC-26,inactive
same,Potency,MKL-2,inactive
same,Potency,UISO,inactive
same,Potency,C33A,inactive
same,Potency,CAOV3,inactive
same,Potency,CASKI,inactive
same,Potency,Es-2,inactive
same,Potency,Hek293T,inactive
same,Potency,JEG-3,inactive
same,Potency,OV90,inactive
same,Potency,PA-1,inactive
same,Potency,SKOV3,inactive
same,Potency,Tov-21-G,inactive
same,Potency,Tov112D,inactive
same,"activity, negative = cell killing","[1]; at 45.9 µM (top of the series), tumour line B",-5.4%
same,"activity, negative = cell killing","[1]; at 45.9 µM (top of the series), tumour line D",7.82%
same,"activity, negative = cell killing","[1]; at 46 µM (top of the series), tumour line A",7.67%
same,"activity, negative = cell killing","[1]; at 46.1 µM (top of the series), tumour line C",-13.9%
same,Potency,astro,inactive
COc1cc2c(cc1OC)-c1cc(=Nc3c(C)cc(C)cc3C)n(C)c(=O)n1CC2,Potency,CAOV3,inactive
same,Potency,Hek293T,inactive
same,Potency,OV90,inactive
